Shown is part of a subset that was picked to be rich in hits.
PNC inhibitor – inhibitors of perinucleolar compartment assembly; activity change (PNC), negative = inhibition, % at 10 µM; PC3M PTB-GFP, PNC prevalence imaging, 16 h; stronger effect = lower value; 140,000 compounds, 3.1% hits;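 active = readout at or below -70, meaning at least 70% loss of cells showing the perinucleolar compartment, a nuclear body marking cancer cells; inconclusive = readout between -30 and a set limit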;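 also: plate controls were DMSO wells for no effect and camptothecin positive control wells for full effect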
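Read-out is percentage of cells bearing a perinucleolar compartment, from automated 20x imaging of fixed, Hoechst-stained PC3M PTB-GFP cells. Cells were seeded 4 h, then exposed 16 h to compound (23 nl of library stock) in duplicate plates.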
12-hLO inh – 12-hLO (ALOX12) enzyme inhibition; P18054; purified 12-hLO, xylenol orange hydroperoxide absorbance; Potency, µM (top dose mostly 57.1 µM), without a hit: at the top dose activity change, negative = inhibition, usual class: inhibitors; 150,000 compounds, 0.12% hits; AID 1452; also: potency is read from the fitted curve at half-maximal effect; nearly all actives have a fitted effect of over 55% in size
Target sequence (P18054 whole entry, looked up): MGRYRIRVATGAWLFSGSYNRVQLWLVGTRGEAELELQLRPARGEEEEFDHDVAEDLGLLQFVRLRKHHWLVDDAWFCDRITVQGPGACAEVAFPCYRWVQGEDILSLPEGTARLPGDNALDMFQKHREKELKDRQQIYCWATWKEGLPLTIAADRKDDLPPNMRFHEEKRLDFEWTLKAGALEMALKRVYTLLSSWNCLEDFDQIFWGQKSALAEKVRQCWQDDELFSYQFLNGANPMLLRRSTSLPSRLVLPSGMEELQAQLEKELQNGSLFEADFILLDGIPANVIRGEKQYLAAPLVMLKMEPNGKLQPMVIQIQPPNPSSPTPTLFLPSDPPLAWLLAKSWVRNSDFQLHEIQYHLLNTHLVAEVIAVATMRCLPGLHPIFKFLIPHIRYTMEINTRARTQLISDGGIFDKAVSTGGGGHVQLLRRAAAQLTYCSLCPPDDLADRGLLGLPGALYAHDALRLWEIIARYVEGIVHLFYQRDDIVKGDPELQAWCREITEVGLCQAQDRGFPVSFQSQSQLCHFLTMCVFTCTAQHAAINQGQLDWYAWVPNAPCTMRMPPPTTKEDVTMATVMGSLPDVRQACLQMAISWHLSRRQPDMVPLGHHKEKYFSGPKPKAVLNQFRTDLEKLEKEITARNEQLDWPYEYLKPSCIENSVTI
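Hydroperoxide formation by human 12-lipoxygenase from 40 uM arachidonic acid was followed colorimetrically via ferric-xylenol orange complex, using the 573/405 nm absorbance ratio. Enzyme concentration was 150 nM, with 30 min reaction at room temperature.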
IMPase Li inh – membrane-permeable IMPase blocker, potentiated with lithium; CHO-M1 cells, IP1 TR-FRET (IP-One), carbachol + lithium; Potency, µM (highest dose often 59.4 µM), for inactives: top-dose activity, negative = IMPase inhibition, most hits filed as inhibitors; 210,000 compounds, 0.35% hits;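 also: IP1 builds up when IMPase is blocked and the TR-FRET signal falls; potency is read from the fitted curve at half-maximal effect; plate controls were basal vehicle for no effect and high inhibitor control for full effect; nearly all actives have a fitted effect of over 50% in size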
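CHO-M1, 2000 cells/well, 16–30 h culture; cpd + low Li+, 30 min 37C; lysis with d2-IP1/Eu-anti-IP1 Ab, 10 min RT; TR-FRET 665/620 ratio and 620 channel; AC50 via Hill.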
IMPase cell inh – cell-permeable inhibitors of inositol monophosphatase (IMPase); 120,000 tested, under 10 active; inhibition (IP1 accumulation), % at 46.1 µM; AID 901; CHO-M1 cells, IP1 accumulation, HTRF TR-FRET ratio; active = well fitted curve in the direction sought with a large enough effect in the signal ratio, not every such curve was filed as active; inconclusive = small, poorly fitted or top-dose-only effect, or a change in a side signal; inactive = no such curve, though single readings can be large or run the other way; the % refers to the signal ratio;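 also: cells stimulated with carbachol in lithium chloride buffer; plate controls were DMSO basal wells for no effect and reference inhibitor wells for full effect; higher means more IMPase inhibition seen as more IP1 and lower FRET ratio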
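CHO-M1, 2000 cells/well, cultured 16–30 h; cpd up to 46 uM; carbachol (50 uM solution, stimulation buffer w/ 50 mM LiCl, pH 7.4), 30 min 37C; IP-One TR-FRET, 10 min RT; Ex 320/Em 665, 620; Hill-fit AC50.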
The depositor's hits bear a star; ? = inconclusive; nt = not tested or not shown; [ ] = dose if it differs, or a comment. Unless noted, calls follow the shape of the dose curve; as a rule, active = well fitted curve in the direction sought with a large enough effect; inconclusive = small, poorly fitted or top-dose-only effect, or another doubt; inactive = no such curve, though single readings can be large; an effect the other way counts as inactive or inconclusive. Unless noted, % is scaled to controls: 0 for no effect and ±100 for the full control effect.

SMILES	PNC inhibitor	12-hLO inh	IMPase Li inh	IMPase cell inh
CNC(=O)[C@H]1O[C@@H](n2cnc3c(NCc4ccc(N)cc4)ncnc32)[C@H](O)[C@H]1O	nt	nt	5.2%	nt
Cc1ccc(S(=O)(=O)NC(=O)Nn2c(C)nnc2C)cc1	-80.4*	0.6%	20.0%[38.3 µM]	2.6
CCOc1ccccc1NC(=O)COC(=O)/C=C/c1ccc(OC)c(OC)c1	nt	nt	20.4%	nt
COc1ccc(-n2c(=O)c(-c3cccs3)nc3cnc(N4CCOCC4)nc32)cc1	nt	nt	-6.0%	nt
COCCCn1c2nc3ccccc3nc2c2c(=O)n(-c3ccccc3OC)cnc21	16.2	1.0%	24.7%[38.3 µM]	-4.5
COc1ccc(CN2CCN(CC(O)Cn3c4ccccc4c4ccccc43)CC2)cc1 (stereo unspecified)	-101.7*	-4.6%	9.8%	nt
O=C(NCCc1ccccc1)c1ccc(Cl)nc1	-100.0*	1.0%	9.4%	1.2
CN(c1cccc(NC(=O)COc2ccccc2)c1)S(C)(=O)=O	-111.5*	-10.9%	11.0%[38.3 µM]	-4.5
O=c1cc(-c2ccc3c(c2)OCCO3)oc2ccc(Cl)cc12	22.0	0.1%	10µM*	?
Cc1nc(Cl)c2c(n1)N(CC(N)=O)C(=O)CO2	-109.0*	3.9%	1.7%	nt
O=C1CC(Sc2nnnn2C2CCCCC2)C(=O)N1c1ccccc1 (stereo unspecified)	-100.0*	0.6%	6.2%	-11.4
O[C@H](C[C@@H]1CCCCN1)c1ccc2c(c1)oc1ccccc12	nt	-1.8%[11.4 µM]	-0.7%	nt
Cc1nc2ccccn2c1C(=O)NN=C1CCCC1	nt	nt	4.8%	nt
CC1CCN(c2ccc(C(=O)O)cc2N)CC1	9.4	-2.6%	nt	1.3
CC(C)(C)c1ccc(OCC2CO2)cc1 (stereo unspecified)	nt	-4.1%	-11.2%	nt
O=C(CSc1nnc(COc2cccc3cccnc23)o1)N1CCN(C(=O)c2ccco2)CC1	-100.0*	1.8%	6.1%	-3.1
CCc1cc(=O)oc2cc3occ(C)c3cc12	?	0.2%	19.5%	nt
COCCN1C(=O)c2ccccc2C(C(=O)N2CCN(c3ccccn3)CC2)C1c1ccc(F)cc1 (stereo unspecified)	-100.0*	-1.3%	4.8%	5.6
COc1ccccc1-c1nn2c(C3COc4ccccc4O3)nnc2s1 (stereo unspecified)	?	-9.5%	31.6µM*	5.4
C[C@@H](CSC(=N)N)C(N)=O	nt	-2.8%[11.4 µM]	1.9%	nt
NS(=O)(=O)c1ccc(CCNC(=O)NC2(C(F)(F)F)Oc3ccccc3O2)cc1	-100.0*	-1.4%	14.2%	2.7
O=C(NNc1nc2cc3c(cc2s1)OCO3)c1ccc(F)cc1	-118.9*	-11.3%	6.6%	nt
O=c1cc(-c2cccs2)oc2ccc(Cl)cc12	-4.7	-4.4%	nt	-28.4
OC(CNCC(c1ccc(Cl)cc1Cl)c1c[nH]c2ccccc12)c1ccccc1 (stereo unspecified)	nt	nt	22.5%	nt
C[C@@](N)(C(=O)O)[C@@H]1C[C@@H]1C(=O)O	nt	nt	-23.0%	nt
SMILES	PNC inhibitor	12-hLO inh	IMPase Li inh	IMPase cell inh
Cc1c(-c2ccc(Br)cc2)nc2ccccn12	-19.6	3.6%	nt	-4.2
COC(=O)NNS(=O)(=O)c1ccc(C)cc1	-98.7*	-1.9%	-5.5%	nt
CCOC(=O)NC(CC(=O)O)c1ccc(OC)cc1 (stereo unspecified)	-100.0*	-3.1%	-6.1%[38.3 µM]	-0.3
CCn1c(NC(=O)c2ccc(C)cc2)c2ccccc2nc1=O	-90.4*	6.2%	0.0%	-1.0
CCc1cc(=O)oc2cc3occ(-c4ccc(OC)c(F)c4)c3cc12	-93.1*	-2.2%	12.3%	-2.6
COc1ccc(NC2=NCC(Cc3ccc(Br)cc3)S2)cc1 (stereo unspecified)	-91.7*	?	-7.3%	nt
NS(=O)(=O)c1ccc(NC(=O)c2cc(-c3cccs3)nc3ccccc23)cc1	-115.1*	-3.8%	6.8%	-9.9
COC(=O)c1ccc2nc(C)cc(Nc3cccc(Cl)c3C)c2c1	nt	nt	nt	8.8
COc1cccc(C2=NO[C@@H]3C(=O)N(Cc4ccccc4)C(=O)[C@H]23)c1OC	-106.9*	-5.1%	-4.1%[38.3 µM]	?

Assay outcomes as filed in PubChem BioAssay.
